Screening results deposited in PubChem by National Center for Advancing Translational Sciences (NCATS).
HCMV inh = blocks human cytomegalovirus replication | HFF cells, HCMV-luciferase reporter, 72 h; hits give low values | activity change, negative = inhibition, % at 57.5 µM | 410,000 compounds, 4.5% hits; in the data active means activity change below about -60%; inconclusive means no clear call, values can overlap the other calls; inactive means above about -39%
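Two-dose cell screen: HFF monolayers treated with compounds and infected with luciferase-expressing HCMV at 1 PFU/cell, 72 h at 37C, then lysed for luciferase measurement.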
Lassa entry inh = inhibitors of Lassa virus binding or cell entry | 300,000 compounds, 1.2% hits | AID 540256 | Lassa virus pseudotype entry inhibition, cell reporter | Potency, µM (titrated, usually from 37.9 µM), most hits filed as inhibitors; calls by dose curve; tested in HEK293 cells; further: nearly all actives have a fitted effect of over 50% in size
Marburg entry inh = blocks Marburg virus binding to or entry into cells; 300,000 compounds, 1.8% hits; Marburg virus pseudotyped entry inhibition, cell reporter; Potency, µM (top dose mostly 37.8 µM), most hits filed as inhibitors; calls by dose curve; tested in HEK293 cells
FMDV antiviral = antivirals against foot and mouth disease virus; FMDV antiviral cell-based qHTS; 410,000 compounds, 1.2% hits; AID 1159524; Potency, µM (titrated, usually from 57.9 µM), usual class: inhibitors; calls by dose curve; tested in HEK293T cells; further: read-out not given here; nearly all actives have a fitted effect of over 45% in size
HCV inh = inhibitors of hepatitis C virus infection; Huh7.5.1 HCVcc-Cre infection, luciferase reporter, 44 h; Potency, µM (titrated, usually from 41.8 µM), usual class: inhibitors; 340,000 compounds, 3.4% hits; active means well fitted inhibition curve with a large enough effect; inconclusive means small, poorly fitted or top-dose-only effect, or another doubt; inactive means no such curve, though single readings can be large or run the other way
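Antiviral activity was scored by luciferase reporter output from cells infected with HCVcc-Cre (~0.5 moi) in presence of compound, 44 h infection period, cells seeded 1,000/well 4 h prior.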
Hits are given with their value; - = inactive; ? = inconclusive; . = no result shown; ! = a repeat was not active. This is a sample that favours compounds with a hit; in the whole collection about 7.9% have one here.

SMILES	HCMV inh	Lassa entry inh	Marburg entry inh	FMDV antiviral	HCV inh
COc1ccccc1C(=O)Nc1ccc(NC(=O)c2ccco2)cn1	-	-	?	-	?
CC(=O)N1CCc2c(sc(NC(=O)C3CCCN3S(=O)(=O)c3cccs3)c2C(N)=O)C1 (stereo not drawn)	-	-	-	28.2µM	-
CC(C)(C)OC(=O)N/N=C/c1cccn1-c1ccc([N+](=O)[O-])cc1	-	-	-	-	-
COc1ccc(S(=O)(=O)N2c3ccccc3OCC2C)cc1 (stereo not drawn)	-66.2	?	-	-	?
COc1ccc(-c2nn(-c3ccccc3)cc2/C=N/N2C(=O)CSC2=S)cc1	-96.2	?	?	-	?
CN1C(=O)C(CC(=O)NCCc2ccccc2)N(NC(=O)c2cccc(F)c2)C1=S (stereo not drawn)	-	-	-	-	-
CCC1C(=O)NCCN1Cc1ccc2c(c1)CN(Cc1cccn1-c1ccc(Cl)cn1)CCO2 (stereo not drawn)	.	.	.	-	.
COc1cc([N+](=O)[O-])c2ncccc2c1[N+](=O)[O-]	.	.	.	-	.
CCOC(=O)c1c(NC(=O)CN2CCCCC2)sc2c1CCCC2O (stereo not drawn)	-	.	.	-	?
COc1ccc(C(=O)c2c(C(F)(F)F)oc3c2C(=O)c2ccccc2C3=O)cc1	.	?	3.16µM	?	1.58µM
COC(=O)c1ccc(CSc2nc3ccccc3c(=O)n2-c2ccc(OC)c(OC)c2)o1	-	?	-	.	10µM
Cc1ccc(/C=C2\SC(=S)N(CCC(=O)NNC(=O)c3ccccc3O)C2=O)cc1	?	-	-	-	?
CCOC(=O)c1cc2c(=O)n3ccccc3nc2n(CCOC)c1=NC(=O)c1c(-c2c(F)cccc2Cl)noc1C	-60.6!	?	?	-	?
Cc1ccc2nc(-c3ccc(NC(=O)C4CCCO4)cc3)[nH]c2c1 (stereo not drawn)	-	8.2µM	?	-	-
O=C(Nc1cc2c(cc1Cl)-c1ccc([N+](=O)[O-])cc1C2=NO)C(F)(F)F	.	-	-	-	?
O=C1CCCN1c1ccc(S(=O)(=O)NCCOc2ccccc2)cc1	-	-	-	-	-
COc1ccccc1OC(C)C(=O)Nc1c(C(=O)c2ccc(Cl)cc2)oc2ccccc12 (stereo not drawn)	-	-	-	-	.
O=C(c1ccc2c(=O)n(CCc3ccccc3)c(=O)[nH]c2c1)N1CCN(c2ccc(F)cc2)CC1	-	?	?	11.2µM	?
C=CCN1C[C@@H](C)N(C(c2ccc(C(=O)N(CC)CC)cc2)c2cccc(OC)c2)C[C@@H]1C (stereo partly drawn)	-	.	.	-	-
Cc1nc2ccccn2c1C(=O)CSc1ccc(Cl)cc1Cl	-	-	-	-	?
CC(=O)c1ccc(NC(=O)C(C)OC(=O)/C=C/c2ccco2)cc1 (stereo not drawn)	-	?	11µM	-	?
CN(CCC#N)C(=O)COC(=O)c1ccccc1C(=O)c1ccc(Cl)c([N+](=O)[O-])c1	-97.4	?	?	?	2.82µM
Cc1[nH]nc(-c2cccnc2)c1N=NN(C)C	-	?	7.08µM	?	?
CCOC(=O)c1c(-n2c(C)cc(/C=C3\C(=O)NC(=O)N(C)C3=O)c2C)sc2c1CCCC2	-	?	?	-	14.1µM
Cc1ccc(Cl)cc1N1CCN(C(=O)c2ccc(CS(=O)(=O)c3ccc(Br)cc3)o2)CC1	-68.0	-	?	?	.
SMILES	HCMV inh	Lassa entry inh	Marburg entry inh	FMDV antiviral	HCV inh
COc1ccc(S(=O)CC(=O)Nc2ccc(Cl)cc2Cl)cc1 (stereo not drawn)	-66.5	-	?	-	-
CC(O)C1C=CC=CC(=O)OC2CC3OC4C5OC5(C)C(O)CC4(COC(=O)C(O)C(C)CCO1)C2(C)C31CO1 (stereo not drawn)	-97.9	.	0.126µM	.	.
Cc1ccc(S(=O)(=O)NCC(=O)NCC(=O)N(C)Cc2ccc3ccccc3c2)cc1C	-	-	?	?	10µM
Cc1ccnn1C(C)C(=O)O (stereo not drawn)	-	-	-	-	-
N[C@@H](Cn1cc(F)c(=O)[nH]c1=O)C(=O)O	.	.	.	-	.
O=C(O)c1cn(Cc2ccccc2)nc1-c1cccnc1	-	.	.	-	-
Brc1c(-c2ccccc2)nc2n1Cc1ccccc1-2	-83.9	?	?	-	?
C#CCN1C(=O)[C@]2(O[C@H](COc3ccccc3)CC3=CCCC32)c2c(Br)cccc21 (stereo partly drawn)	.	.	-	.	.
COc1ccc(CCNC(=O)c2nnn(-c3ccc4c(c3)OCCO4)c2N)cc1OC	-75	?	?	3.5µM	?
CC(C)Cc1nc(N2CCNCC2)c(C#N)c2c1CCC2	-	-	?	-	3.2µM
O=C(CNc1ccc(F)cc1)N/N=C/c1c(O)ccc2ccccc12	-97	.	.	-	?
COc1ccc(O[C@@H]2[C@H](O)CO[C@@H]2C=CC#Cc2ccccc2)cc1	.	.	-	.	.
COc1ccc2cc3c(N)nn(C(=O)Cc4ccc(Cl)cc4)c3nc2c1	-67	.	.	-	-
O=[N+]([O-])c1cccc(CSc2nnc(Cc3ccccc3)n2-c2ccc(F)cc2)c1	-	-	?	-	-
CC[n+]1ccccc1/C=C1\Sc2ccc(C)cc2N1C	-97.3	.	.	?	6.31µM
Cc1ccc(C2=CC(=O)N(CCC(N)=O)C2)cc1	-	.	.	.	.
Cc1ccc(C)c(C(=O)COC(=O)c2n[nH]c3ccccc23)c1	-60.7	?	-	-	-
COc1ccc(CNC(=O)CSc2nc(-c3ccccc3)cc(-c3cccs3)c2C#N)cc1	-	-	?	-	-
CCOc1ccccc1NC(=O)CSc1nc(-c2cccs2)cc(C(F)(F)F)n1	-	-	-	-	.
O=C(COC(=O)Cc1n[nH]c(=O)c2ccccc12)Nc1ccc(Cl)cc1F	-	.	.	-	-
Cc1ccc(N(Cc2ccccc2)C(=O)c2cc(S(=O)(=O)N3CCOCC3)ccc2Cl)cc1	-	?	?	-	?
Cc1cc(Cn2cnc3c2C[C@@H](C(=O)O)N(C(=O)C(c2ccccc2)c2ccccc2)C3)ccc1N	.	-	?	.	.
O=C(NCC1CC1)C1=COC2=NC(=O)N(Cc3cccc(Cl)c3)CCN12	-	.	.	.	.
COc1ccccc1N(CC(=O)N/N=C/c1c(O)ccc2ccccc12)S(C)(=O)=O	-	9.2µM	?	-	?
CC12C=C(C=Cc3ccccc3)C(C)(C1)C(c1ccccc1)CC2=O (stereo not drawn)	.	.	-	.	.
Cc1ccc2nc(-c3ccc(NC(=O)Cc4cccs4)cc3)[nH]c2c1	-	?	-	.	11.2µM
CC(C)NC(=O)C1CCN(C(=O)c2cc3sccc3n2Cc2ccc(F)cc2)CC1	.	?	8.2µM	.	?
CC12CCC(C(=O)N(CCCCN3CCN(c4ccccn4)CC3)C1=O)C2(C)C (stereo not drawn)	-	.	.	-	-
CCOc1ccc(S(=O)(=O)Nc2ccccc2C(=O)N2CCOCC2)cc1	-	-	-	-	-
Cc1sc2nc(-c3ccccn3)[nH]c(=O)c2c1-c1ccccc1	-61	?	?	-	10µM
